A short description of the test: suppression of NO production in INS-1E cells – cell-based, Griess absorbance, dry powder, dose response (AID 488866).

SMILES strings stand for the structures. Potency and affinity values are given separately. Activity calls are given as the source filed them.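 The calls were made as follows: active = compounds that lower nitrite signal with fitted half-max concentration up to ten times top dose; inconclusive = flat curves showing 30 to 70% inhibition, or poor fits; inactive = the rest.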

Turning to `C[C@@H]1CN([C@@H](C)CO)C(=O)c2cccc(NC(=O)Nc3cccc4ccccc34)c2O[C@H]1CN(C)S(=O)(=O)c1ccc2c(c1)CCC(=O)N2`, the call was inactive. Next, `C[C@@H]1CN([C@@H](C)CO)C(=O)c2cccc(NC(=O)Nc3cccc4ccccc34)c2O[C@H]1CN(C)S(=O)(=O)c1ccc(Oc2ccccc2)cc1`: “inactive”. The entry for `COc1ccc(S(=O)(=O)N(C)C[C@@H]2Oc3c(NC(=O)Nc4cccc5c4NSN5)cccc3C(=O)N([C@@H](C)CO)C[C@H]2C)cc1` is “inactive”. `COc1ccccc1S(=O)(=O)N(C)C[C@@H]1Oc2c(NC(=O)Nc3cccc4ccccc34)cccc2C(=O)N([C@@H](C)CO)C[C@H]1C`: the outcome was inactive. Next, `C[C@@H]1CN([C@@H](C)CO)C(=O)c2cccc(NC(=O)Nc3cccc4ccccc34)c2O[C@H]1CN(C)S(=O)(=O)c1ccccc1F`: “inactive”. For `COc1ccc(S(=O)(=O)N(C)C[C@@H]2Oc3c(NC(=O)Nc4ccc5occc5c4)cccc3C(=O)N([C@@H](C)CO)C[C@H]2C)cc1`, the outcome was inactive. As for `COc1ccc(S(=O)(=O)N(C)C[C@@H]2Oc3c(NC(=O)Nc4cc(F)ccc4F)cccc3C(=O)N([C@@H](C)CO)C[C@H]2C)cc1`, the result was inactive. In the case of `C[C@@H]1CN([C@@H](C)CO)C(=O)c2cccc(NC(=O)Nc3ccc(F)cc3)c2O[C@H]1CN(C)S(=O)(=O)c1ccc(Cl)cc1`, the call was inactive. For the compound `COc1ccc(S(=O)(=O)N(C)C[C@@H]2Oc3c(NC(=O)Nc4cccc5ccccc45)cccc3C(=O)N([C@@H](C)CO)C[C@H]2C)cc1F`, the call was inactive. `COc1ccc(S(=O)(=O)N(C)C[C@@H]2Oc3c(NC(=O)Nc4ccc5c(c4)OCCO5)cccc3C(=O)N([C@@H](C)CO)C[C@H]2C)cc1`: the compound was called inactive.

As for `Cc1ccc(S(=O)(=O)N(C)C[C@@H]2Oc3c(NC(=O)Nc4cccc5ccccc45)cccc3C(=O)N([C@@H](C)CO)C[C@H]2C)cc1`, the compound was called inactive. The entry for `C[C@@H]1CN([C@@H](C)CO)C(=O)c2cccc(NC(=O)Nc3cccc4ccccc34)c2O[C@H]1CN(C)S(=O)(=O)c1ccc2c(c1)OCCO2` is “inactive”.

For the compound `COc1ccc(S(=O)(=O)N(C)C[C@@H]2Oc3c(NC(=O)Nc4cccc5c4CC(C)(C)O5)cccc3C(=O)N([C@@H](C)CO)C[C@H]2C)cc1`, the outcome was inactive.

In the case of `COc1ccc(S(=O)(=O)N(C)C[C@@H]2Oc3ccc(NC(=O)Nc4cccc5ccccc45)cc3C(=O)N([C@@H](C)CO)C[C@H]2C)cc1`, the call was inactive.

As to `Cc1ccc(S(=O)(=O)N(C)C[C@@H]2Oc3c(NC(=O)Nc4ccc(F)cc4)cccc3C(=O)N([C@@H](C)CO)C[C@H]2C)cc1`, the result was inactive. Consider `COc1cccc(S(=O)(=O)N(C)C[C@@H]2Oc3c(NC(=O)Nc4cccc5ccccc45)cccc3C(=O)N([C@@H](C)CO)C[C@H]2C)c1`, for which the call was inactive.

As for `COc1ccc(S(=O)(=O)N(C)C[C@@H]2Oc3c(NC(=O)Nc4cccc5c4ccn5C)cccc3C(=O)N([C@@H](C)CO)C[C@H]2C)cc1`, the compound was classed as inactive. Consider `COc1ccc(S(=O)(=O)N(C)C[C@@H]2Oc3c(NC(=O)Nc4cc(F)cc5c4OCOC5)cccc3C(=O)N([C@@H](C)CO)C[C@H]2C)cc1`, for which the result was inactive. For the compound `COc1ccc(S(=O)(=O)N(C)C[C@@H]2Oc3c(NC(=O)Nc4cccc(-c5ncccn5)c4)cccc3C(=O)N([C@@H](C)CO)C[C@H]2C)cc1`, the outcome was inactive.

`Cc1ccc(S(=O)(=O)N(C)C[C@@H]2Oc3c(NC(=O)Nc4ccc(F)cc4)cccc3C(=O)N([C@H](C)CO)C[C@H]2C)cc1`: the compound was classed as inactive. Take `COc1ccc(S(=O)(=O)N(C)C[C@@H]2Oc3c(NC(=O)Nc4cccc5c4CCCC5)cccc3C(=O)N([C@@H](C)CO)C[C@H]2C)cc1`: the call was inactive. Take `C[C@@H]1CN([C@@H](C)CO)C(=O)c2cccc(NC(=O)Nc3cccc4ccccc34)c2O[C@H]1CN(C)S(=O)(=O)c1ccc(F)cc1`: the outcome was inactive.

In the case of `COc1ccc(S(=O)(=O)N(C)C[C@@H]2Oc3c(NC(=O)c4cccc5ccccc45)cccc3C(=O)N([C@@H](C)CO)C[C@H]2C)cc1`, the compound was classed as inactive. On to `C[C@@H]1CN([C@@H](C)CO)C(=O)c2cccc(NC(=O)Nc3cccc4ccccc34)c2O[C@H]1CN(C)S(=O)(=O)Cc1ccc(F)cc1`, for which the outcome was inactive.

As to `C[C@@H]1CN([C@@H](C)CO)C(=O)c2cccc(NC(=O)Nc3ccc(F)cc3)c2O[C@H]1CN(C)S(=O)(=O)c1ccc(F)cc1`, the compound was classed as inactive.

Consider `COc1ccc(S(=O)(=O)N(C)C[C@@H]2Oc3c(NC(=O)Nc4cccc5ccccc45)cccc3C(=O)N([C@@H](C)CO)C[C@H]2C)cc1`, for which the result was inactive.

Source of the values: PubChem BioAssay AID488866 (Broad Institute, 2010).
